We go through twelve compounds from PubChem BioAssay (NCI).

What all share (test): NCI-60 one-dose screen, 48 h (100 = growth as untreated, 0 = no growth, -100 = all killed)
Common to all, as to settings: 10 µM unless noted

In assay [1] the test system is HT29 colon.
Assay [2] relates to SNB-75 CNS.
Assay [3] deals with SNB-19 CNS.
The test system of assay [4] is U251 CNS.
Assay [5] deals with PC-3 prostate.
Assay [6] has as its system SK-MEL-5 melanoma.
Assay [7] has as its system LOX IMVI melanoma.
Assay [8] deals with SK-MEL-28 melanoma.
The subject of assay [9] is SK-MEL-2 melanoma.
In assay [10] the test system is EKVX NSCLC.
The test system of assay [11] is SN12C renal.
Assay [12] deals with UO-31 renal.
The subject of assay [13] is TK-10 renal.
Assay [14] concerns CAKI-1 renal.
Assay [15] deals with A498 renal.
In assay [16] the test system is CCRF-CEM leukemia.
For assay [17], the system named is MOLT-4 leukemia.
Assay [18] relates to UACC-62 melanoma.
The subject of assay [19] is ACHN renal.

Structures are written as SMILES. Several values for one entry are separate records, joined by “and”; a condition that tells them apart may be missing. Equal entries are not always repeated. Compounds without any hit were thinned out: in the full panel of roughly 83,000, 20% have a hit.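 Single-concentration screen, 48 h exposure, 96-well plates. Endpoint: percent growth. Below 10 = active.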 Activity calls are given as the source filed them.

As to `Nc1cc2c(cc1N)-c1ccccc1C2`, the growth was 96.6% (inactive) and 105% (inactive) in [1]; 71.4% (inactive) and 91.6% (inactive) in assay [2]; 97.7% (inactive) and 115% (inactive) in [3]; 89.9% (inactive) and 89.5% (inactive) in [4]; 85% (inactive) and 105% (inactive) in assay [5]; 95.7% (inactive) and 97.1% (inactive) in assay [6]. Moreover, the growth was 97.5% (inactive) and 93.3% (inactive) in assay [7]; 115% (inactive) and 116% (inactive) in assay [8]; 86.3% (inactive) and 111% (inactive) in assay [9]; 67.1% (inactive) and 68% (inactive) in assay [10]; 75.7% (inactive) and 101% (inactive) in assay [11]; 58.8% (inactive) and 73.1% (inactive) in assay [12]. The growth in assay [13] was 108% (inactive); in assay [14], 56.8% (inactive) and 79.8% (inactive); in assay [15], 88.2% (inactive) and 103% (inactive); in assay [16], 18.9% (inactive) and 30.8% (inactive); in [17], 57.3% (inactive) and 79.8% (inactive).
Turning to `Cc1cccc(/C=C\C(=O)c2ccccc2)c1`, the growth in assay [1] was 91.9% (inactive) and 98.7% (inactive); in assay [2] it was 90.5% (inactive) and 112% (inactive); in [4], 64.8% (inactive) and 91.7% (inactive); in assay [5] it was 86.3% (inactive) and 82.7% (inactive); in assay [6], 106% (inactive) and 95% (inactive); in assay [18] it was 90.2% (inactive) and 105% (inactive). In addition, the growth in [7] is 85.3% (inactive) and 93.5% (inactive); in assay [8] it was 110% (inactive) and 120% (inactive); in assay [9], 100% (inactive) and 103% (inactive); in assay [11], 89.7% (inactive) and 102% (inactive); in assay [13] it was 86.9% (inactive) and 96.3% (inactive); in [19], 124% (inactive) and 110% (inactive). In addition, the growth in assay [14] was 92.8% (inactive) and 95.1% (inactive); in assay [15], 95.2% (inactive) and 68.2% (inactive); in assay [16], 78.9% (inactive) and 64.5% (inactive); in assay [17], 91.5% (inactive) and 49.1% (inactive).
Turning to `CC1(C)Oc2ccc3c(=O)cc(-c4ccc(F)cc4)oc3c2C1C(=O)O` (stereo not drawn), the growth in [18] was 78.1% [100 µM] (inactive) and 87.8% [100 µM] (inactive); in [13], 100% [100 µM] (inactive) and 99.3% [100 µM] (inactive).
Turning to `COC(=O)C1=CO[C@@H](OC2OC(CO)C(O)C(O)C2O)[C@H]2[C@@H](C)[C@@H](O)[C@@H](O)[C@@H]12` (stereo partly drawn), the growth in [18] is 89.9% [100 µM] (inactive) and 99.1% [100 µM] (inactive); in [13] it was 102% [100 µM] (inactive) and 98% [100 µM] (inactive).
Turning to `CCOC(=O)c1cc(C)nc2c1c(=O)n(-c1ccccc1)c(=O)n2CCCCN1CCN(c2ncccn2)CC1`, the growth in [18] was 97.1% [100 µM] (inactive) and 82.3% [100 µM] (inactive); in assay [13], 116% [100 µM] (inactive) and 111% [100 µM] (inactive).
As for `CC(C)CCCC(C)[C@H]1CC[C@H]2[C@@H]3CC[C@H]4C[C@@H](CCC=C(c5cc(Cl)c(O)c(C(=O)O)c5)c5cc(Cl)c(O)c(C(=O)O)c5)CC[C@]4(C)[C@H]3CC[C@]12C` (stereo partly drawn) (tested in a mixture with another compound), the growth in [18] was 72.7% [50 µM] (inactive) and 21% [50 µM] (inactive); in [13], 179% [50 µM] (inactive) and 2.06% [50 µM] (active).
On to `CSc1nc(Br)nc2ncn(C3CC(Oc4ccc(C)cc4)C(COc4ccc(C)cc4)O3)c12` (stereo not drawn), for which the growth is 84.5% [100 µM] (inactive) and -65.3% [100 µM] (active) in assay [18]; 111% [100 µM] (inactive) and -100% [100 µM] (active) in assay [13].
Take `CCC/C(Cl)=N/OC(=O)Nc1cccc(F)c1`: the growth in assay [18] was -86.8% [100 µM] (active) and -100% [100 µM] (active); in [13] it was -100% [100 µM] (active).
For `O=C(O)c1n[nH]nc1Cl`, the growth in assay [18] was 43.6% [100 µM] (inactive) and 103% [100 µM] (inactive); in assay [13] it was 98.7% [100 µM] (inactive) and 107% [100 µM] (inactive).
Take `COC(=O)C(=O)C(C(=O)C(=O)Nc1ccccc1OC)c1nc2ccc([N+](=O)[O-])cc2[nH]c1=O` (stereo not drawn): the growth in assay [18] is 41.9% [100 µM] (inactive) and 22.7% [100 µM] (inactive); in assay [13], 121% [100 µM] (inactive) and 68% [100 µM] (inactive).
Take `COc1ccc(C2c3cc4c(c(OC)c3CC3OCC(=O)C32)OCO4)cc1OC` (stereo not drawn): the growth was 26% [100 µM] (inactive) and 3.65% [100 µM] (active) in assay [18]; 46.4% [100 µM] (inactive) and -11% [100 µM] (active) in assay [13].
As for `COc1ccc2nc(NC(=O)/C(C#N)=C/c3ccccc3)sc2c1`, the growth in [18] was 36.9% [100 µM] (inactive) and 15.8% [100 µM] (inactive); in assay [13], 52.5% [100 µM] (inactive) and -23.1% [100 µM] (active).
